From PubChem BioAssay AID623970 (The Scripps Research Institute Molecular Screening Center, 2012)
“And” between values parts separate entries of the source, which are not always exact repeats. Equal values may be shown once. Some compounds were tested as several samples or in several runs, with calls that do not always agree. The source made the active and inactive calls. No stated cut-off is given here; in the data, active means IC50 below about 90 µM; inactive means the rest.

Test: DNA binding via SYBR dye displacement, late-stage follow-up, artefact control for HCV NS3 helicase inhibitor project, biochemical, fluorescence (AID 623970)
In the case of `CC(=O)Nc1ccc(-c2nc3ccc(-c4nc5ccc(C)c(S(=O)(=O)O)c5s4)cc3s2)cc1`, the IC50 is reported as > 100 µM (inactive). With `CCN(CC)c1ccc(-c2nc3ccc(C)c(S(=O)(=O)O)c3s2)cc1` the IC50 was > 100 µM (inactive). For `Cc1ccc2nc(-c3ccc4nc(-c5ccc(NC(=O)c6ccc(N(C)C)cc6)cc5)sc4c3)sc2c1S(=O)(=O)O`, the IC50 was > 100 µM (inactive). For `Cc1ccc2nc(-c3ccc(NC(=O)c4ccc(NC(=O)c5ccc(NC(=O)OCC6c7ccccc7-c7ccccc76)cc5)cc4)cc3)sc2c1S(=O)(=O)O`, the IC50 was > 100 µM (inactive). For `Cc1ccc2nc(-c3ccc4nc(-c5ccc(NC(=O)c6cc(C(F)(F)F)cc(C(F)(F)F)c6)cc5)sc4c3)sc2c1S(=O)(=O)O`, the IC50 was 86 µM (active). In the case of `O=C(CCCCCCC(=O)Nc1ccc(-c2nc3ccccc3[nH]2)cc1)Nc1ccc(-c2nc3ccccc3[nH]2)cc1`, the IC50 is reported as 14 µM (active). In the case of `COC(=O)c1ccc(C(=O)Nc2ccc(-c3nc4ccc(-c5nc6ccc(C)c(S(=O)(=O)O)c6s5)cc4s3)cc2)cc1`, the IC50 is reported as > 100 µM (inactive). With `COc1ccc(C(=O)Nc2ccc(-c3nc4ccc(-c5nc6ccc(C)c(S(=O)(=O)O)c6s5)cc4s3)cc2)cc1` the IC50 was > 100 µM (inactive). For `Cc1ccc2nc(-c3ccc4nc(-c5ccc(NC(=O)Nc6ccc(Cl)cc6)cc5)sc4c3)sc2c1S(=O)(=O)O`, the IC50 was 8 µM (active). In the case of `CN1CCN(Cc2cc(CN3CCN(C)CC3)c(O)c(=O)c(CN3CCN(C)CC3)c2)CC1`, the IC50 is reported as 72 µM (active). With `Cc1ccc2nc(-c3ccc4nc(-c5ccc(NC(=O)c6cccnc6)cc5)sc4c3)sc2c1S(=O)(=O)O` the IC50 was > 100 µM (inactive). With `COc1ccc(NC(=O)Nc2ccc(-c3nc4ccc(-c5nc6ccc(C)c(S(=O)(=O)O)c6s5)cc4s3)cc2)cc1` the IC50 was 73 µM (active). For `Cc1ccc2nc(-c3ccc4nc(-c5ccc(NC(=S)Nc6ccccc6)cc5)sc4c3)sc2c1S(=O)(=O)O`, the IC50 was 30 µM (active). For `Cc1ccc2nc(-c3ccc(N)cc3)sc2c1S(=O)(=O)O`, the IC50 was > 100 µM (inactive). For `Cc1ccc2nc(-c3ccc(NC(=O)c4ccc(NC(=O)c5ccccc5)cc4)cc3)sc2c1S(=O)(=O)O`, the IC50 was > 100 µM (inactive). In the case of `Cc1ccc2nc(-c3ccc4nc(-c5ccc(N)cc5)sc4c3)sc2c1S(=O)(=O)O`, the IC50 is reported as > 100 µM (inactive) and 23 µM (active). For `Cc1cc2sc(-c3ccc4nc(-c5ccc(N)cc5)sc4c3)nc2cc1S(=O)(=O)O`, the IC50 was 32 µM (active). With `Cc1ccc2nc(-c3ccc4nc(-c5ccc(NC(=O)c6cc(C(F)(F)F)ccc6F)cc5)sc4c3)sc2c1S(=O)(=O)O` the IC50 was > 100 µM (inactive). For `Cc1ccc2nc(-c3ccc(NC(=O)c4ccc(NC(=O)c5ccc(N)cc5)cc4)cc3)sc2c1S(=O)(=O)O`, the IC50 was > 100 µM (inactive). For `Cc1ccc(C(=O)Nc2ccc(-c3nc4ccc(-c5nc6ccc(C)c(S(=O)(=O)O)c6s5)cc4s3)cc2)cc1`, the IC50 was > 100 µM (inactive). For `Cc1ccc2nc(-c3ccc4nc(-c5ccc(NS(=O)(=O)c6ccc(C(F)(F)F)cc6)cc5)sc4c3)sc2c1S(=O)(=O)O`, the IC50 was 82 µM (active). For `Cc1ccc2nc(-c3ccc4nc(-c5ccc(NCc6ccccc6)cc5)sc4c3)sc2c1S(=O)(=O)O`, the IC50 was 27 µM (active). For `Cc1ccc2nc(-c3ccc4nc(-c5ccc(NC(=O)c6ccc(C(F)(F)F)c(F)c6)cc5)sc4c3)sc2c1S(=O)(=O)O`, the IC50 was 28 µM (active). In the case of `Cc1cc(C(O)(c2ccc(Nc3ccccc3)cc2)c2ccc(Nc3ccc(S(=O)(=O)O)cc3)cc2)ccc1N` (centres undefined), the IC50 is reported as 17 µM (active). In the case of `Cc1ccc2nc(-c3ccc(NC(=O)c4ccc(NC(=O)OCC5c6ccccc6-c6ccccc65)cc4)cc3)sc2c1S(=O)(=O)O`, the IC50 is reported as > 100 µM (inactive). With `Cc1ccc2nc(-c3ccc4nc(-c5ccc(NC(=O)c6cccc(C(F)(F)F)c6F)cc5)sc4c3)sc2c1S(=O)(=O)O` the IC50 was > 100 µM (inactive). In the case of `Cc1ccc2nc(-c3ccc4nc(-c5ccc(NC(=O)c6ccc7ccccc7c6)cc5)sc4c3)sc2c1S(=O)(=O)O`, the IC50 is reported as 36 µM (active) and 25 µM (active). For `Cc1ccc2nc(-c3ccc4nc(-c5ccc(NC(=O)c6ccccc6)cc5)sc4c3)sc2c1S(=O)(=O)O`, the IC50 was > 100 µM (inactive). For `Cc1ccc2nc(-c3ccc4nc(-c5ccc(NC(=O)c6ccncc6)cc5)sc4c3)sc2c1S(=O)(=O)O`, the IC50 was > 100 µM (inactive).
